Assay outcomes: PubChem BioAssay, National Center for Advancing Translational Sciences (NCATS)
A selection: hits, their analogues and other compounds. The true share with any hit is near 9.4%.
IMPase Li inh = membrane-permeable IMPase blocker, potentiated with lithium | CHO-M1 cells, IP1 TR-FRET (IP-One), carbachol + lithium | Potency, µM (doses to about 59.4 µM), inactives show at the highest dose activity, negative = IMPase inhibition, hits mostly inhibitors | 0.35% of 210,000 active;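 also: IP1 builds up when IMPase is blocked and the TR-FRET signal falls; potency is read from the fitted curve at half-maximal effect; plate controls were basal vehicle for no effect and high inhibitor control for full effect; nearly all actives have a fitted effect of over 50% in size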
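CHO-M1, 2000 cells/well, 16–30 h culture; cpd + low Li+, 30 min 37C; lysis with d2-IP1/Eu-anti-IP1 Ab, 10 min RT; TR-FRET 665/620 ratio and 620 channel; AC50 via Hill.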
ALDH1A1 inh = blocks purified human ALDH1A1 activity; Purified ALDH1A1, NADH fluorescence, propionaldehyde substrate; AID 1030; 7.3% of 220,000 active; Potency, µM (doses to about 75.3 µM), for inactives: at the top dose activity, negative = inhibition, actives largely listed as inhibitors; active = well fitted inhibition curve with a large enough effect, not every such curve was filed as active; inconclusive = small, poorly fitted or top-dose-only effect, or another doubt; inactive = no such curve, though single readings can be large or run the other way;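 also: potency is read from the fitted curve at half-maximal effect; plate controls were no enzyme wells and a reference inhibitor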
Target sequence (P00352 whole entry, looked up): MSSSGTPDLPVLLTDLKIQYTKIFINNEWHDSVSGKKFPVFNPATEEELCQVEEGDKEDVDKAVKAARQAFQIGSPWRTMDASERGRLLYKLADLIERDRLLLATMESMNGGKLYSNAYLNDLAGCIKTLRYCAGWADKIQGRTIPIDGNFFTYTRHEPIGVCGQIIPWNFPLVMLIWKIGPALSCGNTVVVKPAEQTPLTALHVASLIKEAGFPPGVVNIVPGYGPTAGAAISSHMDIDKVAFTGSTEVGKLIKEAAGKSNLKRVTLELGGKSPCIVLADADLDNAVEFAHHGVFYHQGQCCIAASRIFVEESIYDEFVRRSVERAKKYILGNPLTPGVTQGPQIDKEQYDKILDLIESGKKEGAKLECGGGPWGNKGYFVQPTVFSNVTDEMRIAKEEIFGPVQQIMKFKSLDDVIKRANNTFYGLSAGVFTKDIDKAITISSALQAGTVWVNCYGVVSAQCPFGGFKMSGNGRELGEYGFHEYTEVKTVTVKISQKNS
HTT aggregate = mutant huntingtin aggregation inhibition; PC12 HttQ103-GFP aggregates, Acumen cytometry, 40 h; 1.1% of 220,000 active; Potency, µM (top dose mostly 46.1 µM), without a hit: at the highest dose activity change, negative = inhibition, hits mostly inhibitors; also: potency is read from the fitted curve at half-maximal effect; % is scaled to controls: 0 for no effect and ±100 for the full control effect; nearly all actives have a fitted effect of over 60% in size
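Steps: seed 1500 PC12 HTTQ103-GFP cells/well; add tebufenozide, 100 nM final; add compound titration; add ATPLite reagent; quantify GFP aggregates by laser scanning cytometry.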
HTT cytoprotect = protects HTT-Q103 PC12 cells, measured by ATP; PC12 HTT-Q103 induced, cytoprotection, ATP luminescence, 40 h; 0.14% of 230,000 active; Potency, µM (top dose mostly 56.4 µM), for inactives: cytoprotection (ATP increase), usual class: activators; also: potency is read from the fitted curve at half-maximal effect; % of control where 0% means no effect; nearly all actives have a fitted effect of over 45% in size
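Stable PC12 Q103-GFP cells in serum-supplemented, phenol red-free DMEM; induction by tebufenozide at 100 nM final; compound dose series; cell viability quantified luminescently from ATP.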
HPGD inh = HPGD (human) dehydrogenase inhibition | Potency, µM, for the others: at the top dose activity change, negative = inhibition, most hits filed as inhibitors | AID 894 | purified HPGD, NADH fluorescence kinetic, PGE2 substrate | 4.3% of 150,000 active; active = well fitted inhibition curve with a large enough effect, not every such curve was filed as active; inconclusive = small, poorly fitted or top-dose-only effect, or another doubt; inactive = no such curve, though single readings can be large or run the other way; also: potency is read from the fitted curve at half-maximal effect; % is scaled to controls: 0 for no effect and ±100 for the full control effect
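NADH formation kinetics: reaction with 30 uM PGE2 and 1 mM NAD+ (final), 20 nM enzyme, Tris-HCl pH 8 with Tween 20, after 15 min compound preincubation at room temperature. Fluorescence change, last versus first of five reads.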
IMPase cell inh = IMPase inhibition in cells; inhibition (IP1 accumulation), % at 46.1 µM; P97697; 120,000 tested, under 10 active; CHO-M1 cells, IP1 accumulation, HTRF TR-FRET ratio; AID 901; active = well fitted curve in the direction sought with a large enough effect in the signal ratio, not every such curve was filed as active; inconclusive = small, poorly fitted or top-dose-only effect, or a change in a side signal; inactive = no such curve, though single readings can be large or run the other way; the % refers to the signal ratio;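 also: cells stimulated with carbachol in lithium chloride buffer; plate controls were DMSO basal wells for no effect and reference inhibitor wells for full effect; higher means more IMPase inhibition seen as more IP1 and lower FRET ratio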
Target sequence (P97697 whole entry, looked up): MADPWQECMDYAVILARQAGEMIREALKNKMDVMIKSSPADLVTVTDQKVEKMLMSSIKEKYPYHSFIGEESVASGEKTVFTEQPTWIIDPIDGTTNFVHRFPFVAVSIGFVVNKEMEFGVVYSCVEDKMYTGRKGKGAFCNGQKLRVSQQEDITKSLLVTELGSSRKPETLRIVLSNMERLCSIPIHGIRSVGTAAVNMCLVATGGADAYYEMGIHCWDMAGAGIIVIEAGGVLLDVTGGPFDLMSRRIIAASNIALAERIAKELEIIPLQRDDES
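The IP-One HTRF competitive assay in carbachol-stimulated CHO-M1 cells quantifies cellular IP1. Compounds spanned up to 46 uM final, and activity is expressed as AC50 from concentration-response fits of the ratio and donor data.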
* marks the source's active call; other numbers are inactive results; u = inconclusive; x = no result shown; [ ] = another dose, or the depositor's remark. Unless noted, calls follow the shape of the dose curve; as a rule, active = well fitted curve in the direction sought with a large enough effect; inconclusive = small, poorly fitted or top-dose-only effect, or another doubt; inactive = no such curve, though single readings can be large; an effect the other way counts as inactive or inconclusive.

SMILES	IMPase Li inh	ALDH1A1 inh	HTT aggregate	HTT cytoprotect	HPGD inh	IMPase cell inh
COc1cccc(/C=N/N2C(=O)NC3(CCCCC3)C2=O)c1O	24%[38.3 µM]	u	5%	-5%	-15%	-2
C/C(=N\S(=O)(=O)c1ccc(C)cc1)N1CCN(S(=O)(=O)c2ccccc2)C1	12%[38.3 µM]	4µM*	27%	u	-10%	u
CCc1cc2c(-c3ccccc3)cc(=O)oc2cc1OC(=O)c1cccs1	-4%	-1%	-14%	2%[10 µM]	3.2µM*	x
COc1ccc(C/C(C)=N/NS(=O)(=O)c2ccc(Br)cc2)cc1	-4%	2.8µM*	10%	2%	x	x
Cc1cccc(OC(=O)n2c(=S)oc3cc(Cl)ccc32)c1	-9%	3.5µM*	-3%	-12%[10 µM]	-19%	4
COCCSc1nnc(NC(=O)Cc2ccccc2OC)s1	22%[38.3 µM]	22µM*	-1%	16%	-16%	14
COc1ccc(-c2nc(-c3ccccc3)c(Nc3c(C)cccc3C)o2)cc1	3%	2%	x	-46%	-11%	x
CO[C@H]1COC(=O)C/C=C\[C@H](C)[C@@H](OC)COC(=O)[C@H](C)COC(=O)C/C=C\[C@@H]1C	x	-5%[13.5 µM]	x	-7%[10 µM]	x	x
CC(=O)N/C(=C\c1ccccc1)C(=O)OCC(=O)N1CCCCCC1	x	11µM*	9%	34%[10 µM]	x	1
CC(C)(C)Cc1nnc(NS(=O)(=O)Cc2ccccc2)s1	-16%[38.3 µM]	25µM*	10%	3%[10 µM]	-19%	-3
O[C@@H](COc1cccc2ccccc12)CN1CCOCC1	-2%	8%[13.5 µM]	x	0%[10 µM]	-2%	x
Cc1cccc(-n2c3nc(=O)[nH]c(=O)c-3cc3c(Cl)cccc32)c1C	x	x	x	x	x	-5
O=C(Oc1ccccc1)N1CCC[C@@]2(CCN(c3ccccn3)C2)C1	-4%	u	x	25%	u	x
NC(=O)C1CCN(C2CC(=O)N(c3ccc(F)c(Cl)c3)C2=O)CC1 (stereo not drawn)	0%[38.3 µM]	25µM*	7%	-10%	-11%	0
Cc1c(/C=N/NC(=O)c2cccnc2)c2ccccc2n1Cc1ccccc1	9%	-7%	10µM*	5%[10 µM]	x	x
CC(=O)c1cc(NC(=O)c2ccc(C)cc2)c(=O)oc1C	7%	22µM*	u	-113%	x	x
CC(=O)Nc1ccc(OS(=O)(=O)c2ccc(C(C)(C)C)cc2)cc1	14%	13µM*	-8%[9.22 µM]	5%[10 µM]	x	x
CC(C)OC(=O)c1cc(-c2ccc(C=O)o2)ccc1Cl	-16%	8.9µM*	23%	17%[0.074 µM]	-28%	x
CCCCCCCCCCCC(CC1OC(=O)C1CCCCCC)OC(=O)C(CC(C)C)NC=O (stereo not drawn)	4%	-2%	-6%	-34%	-12%	x
O=C1c2ccccc2NC2(CCCC2)N1O	28%[38.3 µM]	1%	15%[1.84 µM]	-13%	20µM*	4
COc1ccc(C(=O)Nc2ccc(S(=O)(=O)Nc3onc(C)c3C)cc2)cc1	3%[38.3 µM]	-2%	-6%	-27%[10 µM]	-31%	-6
Cc1ccc(NC(=O)c2cc3c(s2)CCC3)cc1S(=O)(=O)N1CCOCC1	25%[38.3 µM]	1.1µM*	u	-20%	-9%	0
COc1cccc(Nc2ccc(C(=O)O)cc2[N+](=O)[O-])c1	-3%	-9%	1%	14%[10 µM]	28µM*	10
COC(=O)N1C2=C(c3ccccc3[C@@H]1CC(=O)Nc1ccc3ccc4cccc5ccc1c3c45)[C@@H]1C(=O)N(c3ccccc3)C(=O)[C@@H]1[C@H](C)C2	10%	10%[13.5 µM]	x	6%[10 µM]	u	x
CC1CCCC(C)N1C(=O)CSCc1ccc(Cl)cc1 (stereo not drawn)	21%[38.3 µM]	22µM*	28%	11%	-16%	-4
SMILES	IMPase Li inh	ALDH1A1 inh	HTT aggregate	HTT cytoprotect	HPGD inh	IMPase cell inh
CCOC(=O)C1=C(C)NC(=S)NC1c1ccc(-c2ccc(Cl)cc2)o1 (stereo not drawn)	-4%	4.5µM*	u	15%[10 µM]	-10%	x
O=C(O)CCCN1CCCCC1	-1%	-6%[13.5 µM]	x	-5%[10 µM]	-6%	x
COc1ccc(CSc2nnc(C)n2N)cc1Br	13%[38.3 µM]	15%	-4%	-20%	-5%	0
Oc1cccc(C(=S)N2CCCCC2)c1	8%	11µM*	22%[9.22 µM]	34%[10 µM]	x	x
CCCN(CCC)C(=O)C1CC(=O)OC12CCCCC2 (stereo not drawn)	4%	-2%	x	x	x	x
Cc1cccc(N2CCN(C(=O)CN3C(=O)C4CC=CCC4C3=O)CC2)c1C (stereo not drawn)	-8%	0%	-4%	x	x	x
O=C(CCNc1cccc(C(F)(F)F)c1)c1ccco1	54%[38.3 µM]	2.5µM*	18%	0%[10 µM]	-9%	1
COC(=O)C12CC3(CCC4C5C(C(OCc6ccccc6)C41)C52)OCCO3 (stereo not drawn)	x	11%[13.5 µM]	x	u	x	x
C=CC[C@@H]1C=C[C@@H](O/N=C\[C@@H](NS(=O)(=O)c2ccc(C)cc2)[C@H](C)/C=C\CC(=O)OC)[C@@H](CO)O1	x	u	x	-23%[10 µM]	x	x
CC1CCCCN1S(=O)(=O)c1ccc(NC(=O)CSc2nnnn2C)cc1 (stereo not drawn)	-9%[38.3 µM]	22µM*	-22%	-6%	-30%	-3
CCc1nnc(NS(=O)(=O)c2ccc(NC(=S)NC(=O)c3ccncc3)cc2)s1	x	x	-14%[9.22 µM]	-15%[10 µM]	x	x
N#C/C(=C\c1cc([N+](=O)[O-])c(N2CCOCC2)cc1N1CCOCC1)c1nc2ccccc2[nH]1	57%[38.3 µM]	-14%	19%	-2%[10 µM]	14µM*	4[1.84 µM]
COc1cc(/C=C(/C#N)c2nc3ccccc3c(=O)[nH]2)ccc1O	6%	-1%	24%	0%[10 µM]	14µM*	x
CCNc1nc(NC(C)C)nc(N(n2cnnc2)S(=O)(=O)c2ccc(C)cc2)n1	17%	2.2µM*	8%	8%[10 µM]	-7%	x
CC12CCC(=O)N1C(C(=O)OCC(=O)Nc1sccc1C#N)CS2 (stereo not drawn)	0%[38.3 µM]	-15%	-8%	-5%[10 µM]	-9%	4
CCCCCn1c(CN2CCN(C(=O)c3ccco3)CC2)nc2c1c(=O)n(C)c(=O)n2C	x	x	6%[9.22 µM]	6%[10 µM]	x	x
Cc1sc2nc(SCC(=O)NCc3ccco3)n(Cc3ccccc3)c(=O)c2c1C	12%[38.3 µM]	-2%	-8%	-15%	-7%	2
COc1ccccc1-n1c(C)nc2cc(C(=O)O)ccc21	11%[38.3 µM]	-14%	-1%	11%	-23%	u
FC(F)(F)c1ccccc1NC(=S)NN=C1CCCCCC1	18%	28µM*	26%	-113%	x	x
COc1ccc(S(=O)(=O)NCC2CCCN(CC(C)(C)C)C2)cc1 (stereo not drawn)	9%	20µM*	-5%[9.22 µM]	15%[10 µM]	x	x
Cc1cc(NC(=O)CSc2nc3c(cc2C#N)CCCC3)no1	u	u	1%	x	u	x
C=CCn1c(-c2cccc([N+](=O)[O-])c2)n[nH]c1=S	-11%	u	16%	-54%	x	x
